“And” between values parts separate entries of the source, which are not always exact repeats. Identical values can stand only once. Inconclusive results are not listed. The source made the active and inactive calls. Unless noted, calls follow the shape of the dose curve; as a rule, active = well fitted curve in the direction sought with a large enough effect in the repeat runs; inconclusive = weak or mixed curves; inactive = no such curve, though single readings can be large; an effect the other way counts as inactive or inconclusive.
What was measured:
[1] = qHTS assay to identify small molecule agonists of the estrogen receptor alpha (ER-alpha) signaling pathway in the presence of an antagonist - cell viability counter screen (AID 1259386);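 also: series mostly up to about 92 µM; cells exposed to compounds for 22 h at 37 °C before the viability read; nearly all actives have a fitted effect of over 30% in size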
Summary of the method: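 VM7Luc4E2, stripped-serum pre-culture 5 d; 24hr plating; +ICI-182,780 10.0nM final; cpds 15 conc, 22hr, 37C/5% CO2; CellTiter-Fluor added at 21hr, fluorescence 1hr later.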

[2] = target: Progesterone receptor (Homo sapiens) (UniProt P06401); assay: qHTS assay to identify small molecule agonists of the progesterone receptor (PR) signaling pathway (AID 1346784; calls by dose curve; also: nearly all actives have a fitted effect of over 30% in size)
Progesterone receptor (Homo sapiens), sequence (P06401 whole entry, looked up): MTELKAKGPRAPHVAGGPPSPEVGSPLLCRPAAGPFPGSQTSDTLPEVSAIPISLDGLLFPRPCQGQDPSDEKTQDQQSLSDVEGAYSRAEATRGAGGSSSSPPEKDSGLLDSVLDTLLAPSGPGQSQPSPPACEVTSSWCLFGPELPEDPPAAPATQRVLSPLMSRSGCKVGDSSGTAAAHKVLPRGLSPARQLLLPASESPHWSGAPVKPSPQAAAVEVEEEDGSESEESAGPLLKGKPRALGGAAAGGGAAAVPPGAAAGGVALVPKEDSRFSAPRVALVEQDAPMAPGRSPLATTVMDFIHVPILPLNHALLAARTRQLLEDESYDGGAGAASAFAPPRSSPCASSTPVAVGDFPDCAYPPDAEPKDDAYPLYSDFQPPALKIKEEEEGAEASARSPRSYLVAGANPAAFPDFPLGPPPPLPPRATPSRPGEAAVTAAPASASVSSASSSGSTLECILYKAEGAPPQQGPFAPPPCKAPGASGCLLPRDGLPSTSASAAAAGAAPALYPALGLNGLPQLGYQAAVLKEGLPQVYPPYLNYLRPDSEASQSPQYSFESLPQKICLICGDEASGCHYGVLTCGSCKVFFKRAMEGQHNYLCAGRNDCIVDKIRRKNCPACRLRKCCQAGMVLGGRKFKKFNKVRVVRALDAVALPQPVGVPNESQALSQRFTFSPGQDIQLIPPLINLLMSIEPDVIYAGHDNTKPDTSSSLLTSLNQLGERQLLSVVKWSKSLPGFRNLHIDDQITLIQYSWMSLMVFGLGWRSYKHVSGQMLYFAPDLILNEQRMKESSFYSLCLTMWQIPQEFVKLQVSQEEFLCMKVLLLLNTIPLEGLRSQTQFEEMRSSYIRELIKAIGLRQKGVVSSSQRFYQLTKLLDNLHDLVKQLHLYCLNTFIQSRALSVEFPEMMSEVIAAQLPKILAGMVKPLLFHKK
Summary of the method: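 Agonist mode, quantitative HTS format in a HEK 293T line expressing a UAS-controlled beta-lactamase reporter; 16 hr compound exposure at 37C in 2% charcoal-stripped FBS, then LiveBLAzer B/G FRET fluorescence.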

[3] = qHTS assay to identify small molecule antagonists of the progesterone receptor (PR) signaling pathway - cell viability counter screen (AID 1346798); also: nearly all actives have a fitted effect of over 50% in size; also: potency is read from the fitted curve at half-maximal effect
Summary of the method: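 Same-well multiplex: after 16 hr at 37C with compound and R5020 stimulation, HEK293T cells carrying a UAS-bla reporter received LiveBLAzer substrate (2 hr RT), then CellTiter-Glo (30 min RT) for luminescent viability.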

[4] = qHTS assay to identify small molecule agonists of the progesterone receptor (PR) signaling pathway - cell viability counter screen (AID 1346799; calls by dose curve; also: nearly all actives have a fitted effect of over 45% in size; also: potency is read from the fitted curve at half-maximal effect)
Summary of the method: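 Counter screen for cytotoxicity: compound-treated PR-UAS-bla HEK293T cells (16 hr, 37C, 5% CO2) were assayed with CellTiter-Glo, luminescence measured after 30 min at room temperature.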

[5] = qHTS assay to identify small molecule antagonists of the TGF-beta/Smad signaling pathway - cell viability counter screen (AID 1346824); also: nearly all actives have a fitted effect of over 50% in size
Summary of the method: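 SBE-bla HEK 293T cells, incubated overnight, then compound plus 0.25 ng/mL TGF-beta1 (stock added) for 5 hr at 37 C. Viability was read in the same wells by CellTiter-Glo luminescence after 30 min at room temperature.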

[6] = qHTS assay to identify small molecule agonists of the TGF-beta/Smad signaling pathway - cell viability counter screen (AID 1346829); also: top concentration of the series differs between compounds; nearly all actives have a fitted effect of over 45% in size
Summary of the method: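 Same-well cytotoxicity: CellTiter-Glo added after the 2 hr room-temperature beta-lactamase substrate step, luminescence measured 30 min later; cells had 5 hr of compound at 37 C.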

[7] = qHTS assay to identify small molecule agonists of the TGF-beta/Smad signaling pathway (AID 1346859; active = well fitted activation curve with a large enough effect in the signal ratio in the repeat runs, not every such curve was filed as active; the % refers to the signal ratio; also: series mostly up to about 77 µM)
Summary of the method: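 Smad-responsive beta-lactamase reporter cells (HEK 293T) received compounds from DMSO stocks after overnight attachment, were incubated 5 hr, then treated 2 hr with FRET substrate before dual-emission fluorescence measurement (405 nm excitation).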

[8] = target: Thyrotropin-releasing hormone receptor (Homo sapiens) (UniProt P34981); assay: qHTS assay to identify small molecule antagonists of the thyrotropin-releasing hormone receptor (TRHR) signaling pathway (AID 1346877; active = well fitted inhibition curve with a large enough effect in the repeat runs, not every such curve was filed as active; also: series mostly up to about 51 µM)
Thyrotropin-releasing hormone receptor (Homo sapiens), sequence (P34981 whole entry, looked up): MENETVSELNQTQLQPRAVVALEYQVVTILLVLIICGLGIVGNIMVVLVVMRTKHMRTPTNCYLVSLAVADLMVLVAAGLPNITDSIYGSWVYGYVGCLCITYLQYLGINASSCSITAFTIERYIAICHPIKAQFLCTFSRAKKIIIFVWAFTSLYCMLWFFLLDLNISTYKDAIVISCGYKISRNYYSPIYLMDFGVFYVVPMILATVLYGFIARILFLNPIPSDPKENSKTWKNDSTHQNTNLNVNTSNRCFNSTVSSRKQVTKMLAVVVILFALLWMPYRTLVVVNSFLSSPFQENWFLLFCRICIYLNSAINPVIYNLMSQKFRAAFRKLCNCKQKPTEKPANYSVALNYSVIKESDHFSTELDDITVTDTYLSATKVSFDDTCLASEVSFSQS
Summary of the method: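 Intracellular calcium fluorescence, read kinetically every second over 3 min, reports TRH-evoked signalling in HEK293 cells carrying TRHR. Test compounds were added 5 min ahead of a 1 nM TRH challenge.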

[9] = target: Thyrotropin-releasing hormone receptor (Homo sapiens) (UniProt P34981); assay: qHTS assay to identify small molecule agonists of the thyrotropin-releasing hormone receptor (TRHR) signaling pathway (AID 1346891; calls by dose curve;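 also: HEK293 cells expressing TRHR with calcium dye readout; series mostly up to about 58 µM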)
Summary of the method: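 Agonist-mode calcium mobilisation screen: TRHR-transfected HEK293 cells cultured overnight (18 h), dye-loaded for 2 h at 37 °C, exposed to compounds, and monitored by fluorescence for 3 min.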

[10] = target: Progesterone receptor (Homo sapiens) (UniProt P06401); assay: qHTS assay to identify small molecule antagonists of the progesterone receptor (PR) signaling pathway (AID 1346795; active = well fitted inhibition curve with a large enough effect in the signal ratio in the repeat runs, not every such curve was filed as active; the % refers to the signal ratio)
Summary of the method: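 HEK293T PR-UAS-bla reporter cells in charcoal-stripped serum (2%) received compound after a 6 hr settling period, followed by R5020 agonist at 1 nM final; 16 hr incubation preceded the FRET substrate step and fluorescence measurement.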

Measured: Potency

c1ccc2c(c1)sc1ccccc12
not listed: [10]
inactive: all other assays above

O=C([O-])c1ccccn1.O=C([O-])c1ccccn1.O=C([O-])c1ccccn1.[Cr+3]
inactive: [1] | [2] | [3] | [4] | [6] | [7]

NNCCO
inactive: [1] | [2] | [3] | [4] | [5] | [7]

Clc1ccc2ccccc2c1
not listed: [4] | [10]
inactive: all other assays above

C=CCc1ccc(OC(=O)Cc2ccccc2)c(OC)c1
not listed: [10]
inactive: all other assays above

CN(C)N
not listed: [10]
inactive: all other assays above

O=[N+]([O-])c1cc(Cl)c(Cl)cc1Cl
inactive: [1] | [2] | [3] | [4] | [6] | [7]

CC(C)CCCCCCCOC(=O)c1ccccc1C(=O)OCCCCCCCC(C)C
not listed: [4] | [10]
inactive: all other assays above

Cc1cnc(C2=NC(C)(C(C)C)C(=O)N2)c(C(=O)O)c1 (stereo not drawn)
not listed: [5] | [10]
inactive: all other assays above

CCOP(=S)(S)OCC
not listed: [10]
inactive: all other assays above

FC(Cl)(Cl)C(F)(Cl)Cl
inactive: [1] | [2] | [3] | [4] | [6] | [7]

CC(=O)NNc1ccccc1
inactive: [1] | [2] | [5] | [6] | [7]
active: [3] 30.4 µM

CC(CC(C(N)=O)(c1ccccc1)c1ccccc1)N(C)C (stereo not drawn)
not listed: [10]
inactive: all other assays above

CC(C)(c1ccccc1)c1cc(-n2nc3ccccc3n2)c(O)c(C(C)(C)c2ccccc2)c1
not listed: [4] | [10]
inactive: all other assays above

CN(C1CCCCC1)C1CCCCC1
not listed: [10]
inactive: all other assays above

CCCN(CCC)c1c([N+](=O)[O-])cc(C(C)C)cc1[N+](=O)[O-]
not listed: [10]
inactive: all other assays above

CCCCCCCCCCCC[N+](C)(C)CCOc1ccccc1
inactive: [1] | [2] | [8] | [9]
active: [3] 54.5 µM and 13.3 µM | [4] 24.3 µM and 23.7 µM

CCOP(=O)(O)C(N)=O
not listed: [10]
inactive: all other assays above

Nc1ccccc1C(=O)OCCc1ccccc1
not listed: [6] | [10]
inactive: all other assays above

C=CC(=O)OCC
not listed: [5] | [10]
inactive: all other assays above

C[Si](Cn1cncn1)(c1ccc(F)cc1)c1ccc(F)cc1
not listed: [4] | [10]
inactive: all other assays above

O=C(O)c1ccc(=O)[nH]c1
not listed: [10]
inactive: all other assays above

C[N+]1(CCF)[C@@H]2CC[C@H]1CC(OC(=O)C(O)(c1ccccc1)c1ccccc1)C2 (stereo partly drawn)
not listed: [4] | [10]
inactive: all other assays above

Nc1cccc2ccccc12
not listed: [10]
inactive: all other assays above

CCCN(CCOc1c(Cl)cc(Cl)cc1Cl)C(=O)n1ccnc1
inactive: [1] | [2] | [5] | [6] | [7]
active: [3] 78.6 µM

CC1(C)[C@H](C(=O)O[C@H](C#N)c2cccc(Oc3ccccc3)c2)[C@@H]1C=C(Br)Br
not listed: [5] | [10]
inactive: all other assays above

Cc1nc(N(C)C)nc(OC(=O)N(C)C)c1C
not listed: [2]
inactive: all other assays above

Cc1nnc(-c2ccccc2)c(=O)n1N
not listed: [3] | [10]
inactive: all other assays above

CCCCCCCCCCCCCCCl
not listed: [2]
inactive: all other assays above

CCC1(CC)C(=O)NC(=O)NC1=O
not listed: [2] | [6]
inactive: all other assays above
